{
  "source": "PubChem BioAssay (NCATS)",
  "key": {"[1]": {"experiment": "Cell Proliferation Assay against the TMD8 Cell Line (Caspase readout at 16 hrs) (AID 651712)", "outline": "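TMD8 cells in RPMI with 5% FBS were treated with compound for 16 h at 37 C, then caspase 3/7 activation was read by Caspase-Glo luminescence. Percent activity was scaled to DMSO (0%) and 9.2 uM bortezomib final (100%).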"}, "[2]": {"experiment": "Cell Proliferation Assay against the TMD8 Cell Line (Caspase readout at 8 hrs) (AID 651713); also: potency is read from the fitted curve at half-maximal effect", "outline": "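TMD8 cells (500/well) in phenol red-free RPMI with 5% FBS were treated with compounds for 8 h at 37C, 5% CO2. Caspase-Glo 3/7 luminescence was read after 15 min at room temperature and normalised to DMSO (0%) and 9.2 uM bortezomib (100%).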"}, "[3]": {"experiment": "qHTS assay for small molecule activators of the p53 signaling pathway (AID 651743; active = well fitted activation curve with a large enough effect in the signal ratio, not every such curve was filed as active; the % refers to the signal ratio)", "conditions": "HCT-116 p53RE-bla, beta-lactamase FRET ratio, 16 h; stronger effect = higher value", "outline": "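HCT-116 p53RE-bla, 4,000 cells/well; 5 h settle; cpd/DMSO 16 h, 37 C; LiveBLAzer B/G 2 h RT; fluorescence intensity.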"}, "[4]": {"target": "Tumor necrosis factor (Homo sapiens) (UniProt P01375)", "sequence (P01375 whole entry, looked up)": "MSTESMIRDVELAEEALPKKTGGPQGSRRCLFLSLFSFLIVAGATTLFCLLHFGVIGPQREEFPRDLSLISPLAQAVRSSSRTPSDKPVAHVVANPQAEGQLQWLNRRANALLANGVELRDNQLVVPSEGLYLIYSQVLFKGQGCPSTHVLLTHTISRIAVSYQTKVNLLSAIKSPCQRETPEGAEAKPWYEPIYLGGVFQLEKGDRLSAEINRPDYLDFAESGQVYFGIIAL", "experiment": "qHTS assay to identify small molecules that stimulate Tumor Necrosis Factor-alpha (TNF-alpha) secretion (AID 651757; active = well fitted curve in the direction sought with a large enough effect in the signal ratio; the % refers to the signal ratio)", "outline": "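THP-1 cells were exposed to compounds for 17 hrs at 37 C, after which secreted TNF-alpha was measured by homogeneous HTRF (TR-FRET) using cryptate- and XL665-labeled anti-TNF-alpha antibodies, read after 3 hr at room temperature.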"}, "[5]": {"experiment": "qHTS assay for small molecule activators of the nuclear factor-kappa B (NF-kB) signaling pathway (AID 651749; active = well fitted activation curve with a large enough effect in the signal ratio; the % refers to the signal ratio)", "conditions": "NF-kB-bla ME-180 cells, beta-lactamase FRET ratio, 16 h; stronger effect = higher value", "outline": "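Incubation lasted 16 hr at 37C in 5% CO2 after 23 nL compound addition to ME-180 NF-kB-bla cells. Activation appears as beta-lactamase-mediated FRET loss.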"}, "[6]": {"experiment": "qHTS Assay for Identification of Small Molecule Agonists for NFkB Signaling Pathway. (AID 624478)", "outline": "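NFkB-bla ME-180 cells (beta-lactamase reporter under NFkB response element) were plated overnight, treated with compound plus TNF alpha at 10 pM final (its EC50) for 5 hrs at 37 C, then loaded with LiveBLAzer substrate for 2 hrs.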"}, "[7]": {"experiment": "qHTS Assay for Identification of Small Molecule Antagonists for NFkB Signaling Pathway. (AID 624479; calls by dose curve;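 also: pathway stimulated with TNF alpha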)"}, "[8]": {"experiment": "Cell Proliferation Assay against the TMD8 Cell Line (AID 651645);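 also: cells exposed to compound for 48 h before reading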", "conditions": "TMD8 DLBCL cell line proliferation/viability; at 46.1 µM (top of the series)", "outline": "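TMD8 ABC DLBCL cells, 500 per well in phenol red-free RPMI with 5% FBS, were treated with compound by pin transfer and incubated 48 hours at 37C, 5% CO2. Viability was read by CellTiter-Glo luminescence, normalised to DMSO (100%) and 9.2 uM bortezomib (0%).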"}, "[9]": {"experiment": "Cell Proliferation Assay against the HBL1 Cell Line (AID 651646);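 also: cells exposed to compound for 48 h before reading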", "conditions": "HBL1 DLBCL cells; at 46.1 µM (top of the series)", "outline": "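HBL1 ABC DLBCL cells, 500/well in RPMI with 5% FBS, treated for 48 h at 37C. Viability read by CellTiter-Glo luminescence, normalized to DMSO as 100% and 9.2 uM bortezomib as 0%.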"}, "[10]": {"experiment": "qHTS assay to identify small molecules that stimulate interleukin-8 (IL-8) secretion (AID 651758; active = well fitted activation curve with a large enough effect in the signal ratio; the % refers to the signal ratio)", "outline": "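THP-1 cells (2000/well) exposed to compound 16 h at 37 C; secreted IL-8 then detected by HTRF with cryptate- and XL665-labelled anti-IL-8 antibody pair after 1-3 h at room temperature.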"}},
  "note": "Where “and” joins values, the source holds several entries; their conditions need not be identical. Identical values can stand only once. Records with an inconclusive call do not appear. A call without a number means that no potency is given here. Calls of active or inactive are those of the source. Unless noted, calls follow the shape of the dose curve; as a rule, active = well fitted curve in the direction sought with a large enough effect; inconclusive = small, poorly fitted or top-dose-only effect, or another doubt; inactive = no such curve, though single readings can be large; an effect the other way counts as inactive or inconclusive.",
  "data": [
    {"compound": "COc1cc2c(Nc3ccc(Br)cc3F)ncnc2cc1OCC1CCN(C)CC1", "values": [
      {"measurement": "outcome", "setting": "[1]", "result": "inactive"}
    ]},
    {"compound": "CCN(CC)CCn1c(=O)c(Cc2ccc(OC)cc2)nc2ccccc21", "values": [
      {"measurement": "outcome", "setting": "[1]", "result": "inactive"},
      {"measurement": "Potency", "setting": "[2]", "result": "inactive"}
    ]},
    {"compound": "COc1cc2nc(N3CCCN(C)CC3)nc(NC3CCN(Cc4ccccc4)CC3)c2cc1OC", "values": [
      {"measurement": "Potency", "setting": "[2]", "result": "26.4 µM (active)"}
    ]},
    {"compound": "CC(=O)[C@H]1CC[C@H]2[C@@H]3CCC4=CC(=O)CC[C@]4(C)[C@H]3CC[C@]12C", "values": [
      {"measurement": "activation", "setting": "[3]", "result": "-1.4% (inactive) and -5.04% (inactive) and -4.98% (inactive)"},
      {"measurement": "outcome", "setting": "[4]", "result": "inactive"}
    ]},
    {"compound": "N[C@@H](Cc1ccc(O)c(O)c1)C(=O)O", "values": [
      {"measurement": "activation", "setting": "[5]", "result": "0.678% (inactive)"}
    ]},
    {"compound": "COc1cc([C@@H]2c3cc4c(cc3[C@H](O)[C@H]3COC(=O)[C@H]23)OCO4)cc(OC)c1OC", "values": [
      {"measurement": "outcome", "setting": "[6]", "result": "inactive"},
      {"measurement": "Potency", "setting": "[7]", "result": "inactive"},
      {"measurement": "viability (% of control)", "setting": "[8]", "result": 0.77, "unit": "%"},
      {"measurement": "viability, percent of control", "setting": "[9]", "result": 23.7, "unit": "%"}
    ]},
    {"compound": "NC1(c2ccc(-c3nc4ccn5c(=O)[nH]nc5c4cc3-c3ccccc3)cc2)CCC1", "values": [
      {"measurement": "outcome", "setting": "[6]", "result": "inactive"},
      {"measurement": "viability (% of control)", "setting": "[8]", "result": -0.504, "unit": "%"},
      {"measurement": "viability, percent of control", "setting": "[9]", "result": 1.05, "unit": "%"},
      {"measurement": "Potency", "setting": "[2]", "result": "26.4 µM (active)"}
    ]},
    {"compound": "Cc1ncc([N+](=O)[O-])n1CCO", "values": [
      {"measurement": "outcome", "setting": "[10]", "result": "inactive"}
    ]},
    {"compound": "NNC(=O)c1ccncc1", "values": [
      {"measurement": "outcome", "setting": "[10]", "result": "inactive"}
    ]}
  ]
}
